The target in assay [1] is Bile acid receptor (Homo sapiens) (UniProt Q96RI1). Nature of the assay: OT_FXR_FXRSRC1_0480: Odyssey Thera (OT) 8-hour HEK293T Protein-Complementation Assay for Farnesoid X receptor/SRC-1 Co-activator (AID 2283383). The essentials: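 Binding of FXR to coactivator SRC-1 was read as fluorescence from a reconstituted split reporter in HEK293T cells, 8 h after chemical addition. Only increases in signal versus DMSO were fit.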

Assay [2] shares this target. Nature of the assay: OT_FXR_FXRSRC1_1440: Odyssey Thera (OT) 24-hour HEK293T Protein-Complementation Assay for Farnesoid X receptor/SRC-1 Co-activator (AID 2283384). An outline of the steps:
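Protein-fragment complementation: FXR and SRC-1 fused to reporter fragments that reassemble on interaction, read by fluorescence intensity. Human HEK293T cells measured 24 h post-dose; positive-direction fit versus DMSO.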

In assay [3] the target is Retinoic acid receptor RXR-alpha (Homo sapiens) (UniProt P19793). Briefly: OT_NURR1_NURR1RXRa_0480: Odyssey Thera (OT) 8-hour HEK293T Protein Complementation Assay for Nurr1/retinoid X receptor (RXR) (AID 2283385). The essentials:
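Interaction of Nurr1 with RXRα read as reconstituted reporter fluorescence in a HEK293T fragment-complementation system, 8 h post-treatment; increase over DMSO baseline analysed.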

Assay [4] has as its target Peroxisome proliferator-activated receptor gamma (Homo sapiens) (UniProt P37231). Nature of the assay: OT_PPARg_PPARgSRC1_0480: Odyssey Thera (OT) 8-hour Protein-Complementation Assay for Peroxisome Proliferator-activated Receptor Gamma / SRC-1 Co-activator (AID 2283387). The essentials: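 Read-out: 488 nm N/C fluorescence ratio from complemented Venus YFP fragments, ≥350 cells per image, gain-of-signal fitted against DMSO baseline. Fusions of PPARg/SRC-1 with IFP1/IFP2 expressed transiently in HEK293T; compounds applied 8 h.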

Assay [5] has the same target. Briefly: OT_PPARg_PPARgSRC1_1440: Odyssey Thera (OT) 24-hour Protein-Complementation Assay for Peroxisome Proliferator-activated Receptor Gamma/ SRC-1 Co-activator (AID 2283388). An outline of the steps: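 HEK293T transiently transfected with PPARg/SRC-1 split-Venus YFP fusions 48 h before dosing, then treated 24 h at 37C. Fixed cells imaged; nuclear/cytoplasmic 488 nm fluorescence ratio, gain of signal versus DMSO.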

Assay [6] is described as follows: ATG_XTT_Cytotoxicity: Cytotoxicity Assessment in the Attagene TRANS-FACTORIAL HepG2 Assay (AID 2283584).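 For AC50: XTT signal for cell number as viability in transfected HepG2 cells; cells exposed to compound for 24 h before reading; active means loss of viability signal versus DMSO baseline.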 The essentials:
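HepG2 cells transiently transfected with GAL4-UAS multiple reporter units, dosed 24 h; cytotoxicity read by XTT as loss of signal versus DMSO baseline.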

Assay [7] can be described thus: CEETOX_H295R_11DCORT: CeeTox H295R High-throughput Steroidogenesis Assay for 11-Deoxycortisol (11DCORT) (AID 2283432; active = hit-call score of the fitted dose curve at least 0.9, where 1 is the maximum; inactive = score below 0.9;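 for AC50: 11-deoxycortisol secreted into the medium measured by LC-MS/MS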). As to conditions: actives raise or lower the signal. The essentials:
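H295R cells; 10 uM forskolin prestim 48 h; compound in 0.1% DMSO 48 h; media extracted with MTBE; 11-deoxycortisol by LC-MS/MS, 7-point standard curve; gain/loss vs DMSO baseline; viability by MTT in same wells.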

Assay [8] is described as follows: CEETOX_H295R_OHPREG: CeeTox H295R High-throughput Steroidogenesis Assay for OH-Pregnenolone (OHPREG) (AID 2283434; active = hit-call score of the fitted dose curve at least 0.9, where 1 is the maximum; inactive = score below 0.9). As to conditions: actives raise or lower the signal. The essentials:
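Readout: HPLC-MS/MS of 17alpha-hydroxypregnenolone in medium after 48 h chemical exposure of H295R cells pretreated with forskolin. Values fitted bidirectionally relative to DMSO; chemicals reducing viability to 20–70% were retested after 10-fold dilution.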

Assay [9] can be described thus: CEETOX_H295R_OHPROG: CeeTox H295R High-throughput Steroidogenesis Assay for OH-Progesterone (OHPROG) (AID 2283435; active = hit-call score of the fitted dose curve at least 0.9, where 1 is the maximum; inactive = score below 0.9;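 for AC50: 17alpha-hydroxyprogesterone secreted into medium measured by HPLC-MS/MS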). As to conditions: actives raise or lower the signal. An outline of the steps:
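Medium steroid levels read by LC-MS/MS after 48 h chemical treatment (0.1% DMSO) of human adrenal H295R cells that had been forskolin-primed (10 uM, 48 h). Gain or loss fitted against DMSO; MTT cytotoxicity checked per well.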

A short description of assay [10]: CEETOX_H295R_ANDR: CeeTox H295R High-throughput Steroidogenesis Assay for Androstenedione (ANDR) (AID 2283436; active = hit-call score of the fitted dose curve at least 0.9, where 1 is the maximum; inactive = score below 0.9). To be noted: actives raise or lower the signal. An outline of the steps: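 Steroidogenesis in H295R adrenal cells after 48 h dosing; androstenedione quantified by LC-MS/MS, with DMSO as negative control and baseline for bidirectional curve fitting.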
Assay [11] can be described thus: CEETOX_H295R_CORTIC: CeeTox H295R High-throughput Steroidogenesis Assay for Corticosterone (CORTIC) (AID 2283437; active = hit-call score of the fitted dose curve at least 0.9, where 1 is the maximum; inactive = score below 0.9;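 note: corticosterone secreted into medium quantified by mass spectrometry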;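 for AC50: human H295R adrenal cells prestimulated with forskolin before chemical exposure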). To be noted: actives raise or lower the signal. An outline of the steps: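 Steps: seed H295R, adhere overnight; 10 uM forskolin 48 h; replace with chemical (0.1% DMSO) 48 h; extract medium with MTBE; quantify corticosterone by HPLC-MS/MS; score bidirectionally vs DMSO.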

The nature of assay [12]: CEETOX_H295R_CORTISOL: CeeTox H295R High-throughput Steroidogenesis Assay for Cortisol (AID 2283438; active = hit-call score of the fitted dose curve at least 0.9, where 1 is the maximum; inactive = score below 0.9). To be noted: actives raise or lower the signal. The essentials: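 Cortisol measured by HPLC-MS/MS after MTBE extraction of medium from H295R cells exposed 48 h to chemical (0.1% DMSO), following 48 h prestimulation with 10 uM forskolin. Viability assessed by MTT in the same wells.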

Assay [13] in a line: CEETOX_H295R_DOC: CeeTox H295R High-throughput Steroidogenesis Assay for DOC (AID 2283439; active = hit-call score of the fitted dose curve at least 0.9, where 1 is the maximum; inactive = score below 0.9). As to conditions: actives raise or lower the signal. An outline of the steps: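 11-Deoxycorticosterone quantified in medium by MTBE extraction and HPLC-MS/MS after 48 h chemical exposure (0.1% DMSO) of forskolin-primed (10 uM, 48 h) H295R cells. Same-well MTT viability; data fitted bidirectionally against DMSO.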

The nature of assay [14]: CEETOX_H295R_ESTRADIOL: CeeTox H295R High-throughput Steroidogenesis Assay for Estradiol (AID 2283440; active = hit-call score of the fitted dose curve at least 0.9, where 1 is the maximum; inactive = score below 0.9;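 note: estradiol secreted into medium quantified by LC-MS/MS after dansyl derivatisation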). As to conditions: actives raise or lower the signal. The essentials: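 H295R cells pre-stimulated 48 h with 10 uM forskolin, then exposed 48 h to chemical in 0.1% DMSO. Medium estradiol quantified by MTBE extraction, dansyl derivatisation and HPLC-MS/MS; bidirectional fit versus DMSO; MTT viability required >/=70%.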

A short description of assay [15]: CEETOX_H295R_ESTRONE: CeeTox H295R High-throughput Steroidogenesis Assay for Estrone (AID 2283441; active = hit-call score of the fitted dose curve at least 0.9, where 1 is the maximum; inactive = score below 0.9). To be noted: actives raise or lower the signal. An outline of the steps:
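Estrone secreted into medium quantified by LC-MS/MS after dansyl chloride derivatization, following 48 h chemical exposure (0.1% DMSO final) of forskolin-prestimulated (10 uM, 48 h) H295R cells; gain or loss fitted against DMSO; MTT viability in same wells.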

Assay [16] can be described thus: CEETOX_H295R_PROG: CeeTox H295R High-throughput Steroidogenesis Assay for Progesterone (PROG) (AID 2283442; active = hit-call score of the fitted dose curve at least 0.9, where 1 is the maximum; inactive = score below 0.9;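 for AC50: human H295R adrenal cells primed with 10 µM forskolin before dosing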). As to conditions: actives raise or lower the signal. The essentials:
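H295R adrenal cells prestimulated 48 h with 10 uM forskolin, then exposed 48 h to test chemical in 0.1% DMSO. Progesterone in medium quantified by HPLC-MS/MS after MTBE extraction; viability checked by MTT in same wells.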

Assay [17] in a line: CEETOX_H295R_TESTO: CeeTox H295R High-throughput Steroidogenesis Assay for Testosterone (TESTO) (AID 2283457; active = hit-call score of the fitted dose curve at least 0.9, where 1 is the maximum; inactive = score below 0.9;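 for AC50: cells exposed to chemicals for 48 h before medium collection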). To be noted: actives raise or lower the signal. The essentials: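 H295R adrenal cells, passage ≤10, exposed to chemicals for 48 h. Testosterone in medium measured by MTBE extraction and HPLC-MS/MS against a 7-point standard curve. Bidirectional fit versus DMSO; MTT viability checked in the same wells.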

Assay [18] has as its target Retinoic acid receptor RXR-alpha (Homo sapiens) (UniProt P19793). Briefly: OT_NURR1_NURR1RXRa_1440: Odyssey Thera (OT) 24-hour HEK293T Protein Complementation Assay for Nurr1/retinoid X receptor (RXR) (AID 2283386). The essentials:
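Gain in fluorescence, fitted relative to DMSO, reflects Nurr1–RXRα association in HEK293T cells after 24 h dosing. Bait and prey are each linked to a reporter-protein fragment that reassembles on interaction.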

The nature of assay [19]: TOX21_p53_BLA_p3_viability: Viability Assessment in the Tox21 HCT-116 p53 Agonism Beta-lactamase Assay, Phase 3 (AID 2283593).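 Note: cells exposed to compound for 16 h before reading.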 An outline of the steps: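 HCT-116 cells (4000/well) rested 5 h at 37C, then got DMSO compounds by pin tool (217-fold dilution) for 16 h at 37C, 5% CO2. After the bla read, CellTiter-Glo was added and luminescence read at 30 min, room temperature.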

The target in assay [20] is Cellular tumor antigen p53 (Homo sapiens) (UniProt P04637). Briefly: TOX21_p53_BLA_p2_ratio: Tox21 HCT-116 p53 Agonism Beta-lactamase Assay, Ratio, Phase 2 (AID 2283592). The essentials:
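First, HCT116 reporter cells settle for 5 h at 37C. Next, DMSO compound solutions are pinned in (217-fold dilution) and left 16 h. Finally, CCF4-AM substrate is loaded 2 h at room temperature and the 460/530 nm ratio read.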

Among the data in PubChem BioAssay (EPA / NIEHS) are outcome and AC50 values, retold here.

Each structure is given as a SMILES string. Records with an inconclusive call do not appear. Calls of active or inactive are those of the source. Rule for the calls, unless noted: active = hit-call score of the fitted dose curve at least 0.9, where 1 is the maximum; inconclusive = response in the unintended direction; inactive = score below 0.9.

Sequence of Bile acid receptor (Homo sapiens) (Q96RI1 whole entry, looked up): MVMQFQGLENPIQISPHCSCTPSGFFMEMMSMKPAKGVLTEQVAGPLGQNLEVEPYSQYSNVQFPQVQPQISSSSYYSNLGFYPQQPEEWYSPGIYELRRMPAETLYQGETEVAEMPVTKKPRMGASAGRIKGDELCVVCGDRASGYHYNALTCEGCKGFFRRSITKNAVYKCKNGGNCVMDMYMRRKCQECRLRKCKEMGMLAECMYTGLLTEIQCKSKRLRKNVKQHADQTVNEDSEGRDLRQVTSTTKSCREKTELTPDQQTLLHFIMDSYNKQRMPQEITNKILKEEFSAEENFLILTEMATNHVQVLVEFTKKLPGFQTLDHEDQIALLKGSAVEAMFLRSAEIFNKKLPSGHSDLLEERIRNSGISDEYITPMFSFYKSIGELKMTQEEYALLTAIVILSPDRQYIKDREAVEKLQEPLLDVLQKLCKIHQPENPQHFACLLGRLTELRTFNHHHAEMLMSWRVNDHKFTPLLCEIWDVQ
Sequence of Cellular tumor antigen p53 (Homo sapiens) (P04637 whole entry, looked up): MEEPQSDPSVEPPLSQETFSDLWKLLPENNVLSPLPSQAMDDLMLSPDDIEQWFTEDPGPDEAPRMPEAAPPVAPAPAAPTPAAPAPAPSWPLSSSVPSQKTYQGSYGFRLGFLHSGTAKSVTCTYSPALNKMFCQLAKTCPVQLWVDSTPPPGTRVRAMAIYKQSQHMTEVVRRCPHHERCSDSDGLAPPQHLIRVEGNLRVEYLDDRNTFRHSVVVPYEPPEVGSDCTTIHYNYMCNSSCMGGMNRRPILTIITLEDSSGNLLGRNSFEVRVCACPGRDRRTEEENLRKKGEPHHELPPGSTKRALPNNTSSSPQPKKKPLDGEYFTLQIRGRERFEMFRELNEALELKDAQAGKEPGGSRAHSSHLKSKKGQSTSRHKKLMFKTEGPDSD
Sequence of Peroxisome proliferator-activated receptor gamma (Homo sapiens) (P37231 whole entry, looked up, the tested form may be a part): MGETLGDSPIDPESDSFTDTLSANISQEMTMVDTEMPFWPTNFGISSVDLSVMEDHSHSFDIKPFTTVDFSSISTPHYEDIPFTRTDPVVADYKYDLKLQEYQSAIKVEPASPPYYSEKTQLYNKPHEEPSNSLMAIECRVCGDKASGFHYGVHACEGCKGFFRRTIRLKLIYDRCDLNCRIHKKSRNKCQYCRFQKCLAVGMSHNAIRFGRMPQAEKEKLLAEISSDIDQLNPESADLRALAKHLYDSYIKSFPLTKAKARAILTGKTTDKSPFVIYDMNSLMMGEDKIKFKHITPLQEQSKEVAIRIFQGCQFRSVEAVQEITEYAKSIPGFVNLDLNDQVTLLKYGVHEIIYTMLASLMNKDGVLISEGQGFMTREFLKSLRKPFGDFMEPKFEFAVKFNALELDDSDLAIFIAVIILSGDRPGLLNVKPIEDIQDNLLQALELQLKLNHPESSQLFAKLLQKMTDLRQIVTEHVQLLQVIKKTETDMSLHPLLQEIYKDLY
Sequence of Retinoic acid receptor RXR-alpha (Homo sapiens) (P19793 whole entry, looked up, the tested form may be a part): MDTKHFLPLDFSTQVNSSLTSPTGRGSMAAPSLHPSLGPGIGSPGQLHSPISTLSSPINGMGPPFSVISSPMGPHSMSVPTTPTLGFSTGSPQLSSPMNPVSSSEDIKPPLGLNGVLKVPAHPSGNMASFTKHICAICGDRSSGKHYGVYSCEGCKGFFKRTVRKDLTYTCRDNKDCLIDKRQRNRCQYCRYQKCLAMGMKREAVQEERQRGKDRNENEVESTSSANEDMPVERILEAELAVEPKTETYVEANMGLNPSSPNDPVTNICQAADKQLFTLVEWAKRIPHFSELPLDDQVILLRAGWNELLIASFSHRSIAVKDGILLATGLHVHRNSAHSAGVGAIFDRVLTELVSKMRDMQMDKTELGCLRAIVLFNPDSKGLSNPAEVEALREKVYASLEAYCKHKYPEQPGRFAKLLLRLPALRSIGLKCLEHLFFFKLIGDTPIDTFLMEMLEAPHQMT

On to `CCCCC(CC)COP(=O)(O)OCC(CC)CCCC` (configuration not stated), for which the compound was classed as inactive in [1] and in assay [3]. The AC50 was 71.8 µM (active) in assay [2], 64.4 µM (active) in assay [4], 67.8 µM (active) in [5] and 146 µM (active) in assay [6].
Take `CC(=O)Nc1ccc(N=Nc2cc(C)ccc2O)cc1`: the AC50 in assay [7] was 33.7 µM (active); in assay [9], 16 µM (active); in assay [10] it was 25 µM (active); in assay [11], 25 µM (active); in assay [16], 20.9 µM (active); in assay [17] it was 31.5 µM (active). The call in assay [8], in assay [12], in assay [13], in assay [14], in assay [15] and in [6] was inactive.
For `CCCCCCC(C)OC(=O)CCCCC(=O)OC(C)CCCCCC` (configuration not stated), the compound was called inactive in assay [1], in assay [2], in [3], in [18], in assay [4] and in assay [5]. In assay [6], the call was inactive.
On to `c1ccc(B(c2ccccc2)c2ccccc2)cc1`, for which the result in assay [1], in assay [2], in assay [3], in assay [18], in [4] and in [5] was inactive. The compound was called inactive in [9], in assay [11], in assay [12], in assay [6] and in assay [19]. Besides, the AC50 in [7] is 33.7 µM (active); in [8], 15 µM (active); in assay [13], 8.03 µM (active); in [16] it was 12.6 µM (active).
As for `C1COCCN1`, the compound was called inactive in assay [3], in assay [18], in assay [6], in assay [20] and in [19].
For the compound `O=S(=O)(O)c1ccc2ccccc2c1`, the compound was called inactive in [1], in [2], in assay [3], in [18], in assay [4] and in [5]. For the same compound, the result in assay [6], in [20] and in assay [19] was inactive.
For `CC(C)OC(=O)c1ccccc1C(=O)OC(C)C`, the compound was classed as inactive in assay [1], in [2], in assay [18], in [4], in assay [5] and in assay [6].
As for `Cc1cc(C)cc(O)c1`, the compound was called inactive in [18], in [4], in assay [5], in [6] and in [20].
Consider `OC[C@@H](O)[C@@H](O)[C@H](O)[C@@H](O)CO`, for which the result in assay [3], in [18], in [4], in assay [5], in assay [6] and in [20] was inactive. In assay [19], the call was inactive.
In the case of `CCN(Cc1cccc(S(=O)(=O)O)c1)c1ccc(C(=C2C=CC(=[N+](CC)Cc3cccc(S(=O)(=O)O)c3)C=C2)c2ccc(O)cc2S(=O)(=O)[O-])cc1`, the compound was called inactive in assay [3], in [18], in [4], in assay [5] and in assay [6].
As to `CC/C=C\CCOC(C)=O`, the call in assay [3], in [4], in assay [5], in assay [6] and in assay [19] was inactive.
In the case of `CCCCCCS`, the outcome in assay [7], in assay [8], in assay [9], in assay [10], in assay [11] and in assay [12] was inactive. Further, the compound was classed as inactive in [13], in [14], in assay [15], in assay [16] and in assay [17].
Regarding `Nc1ccc(Oc2cccc(Oc3ccc(N)cc3)c2)cc1`, the outcome in assay [7], in assay [8], in [13], in assay [14] and in [15] was inactive. The AC50 in assay [9] was 2.87 µM (active); in assay [11], 2.84 µM (active); in [12], 3.6 µM (active); in assay [16] it was 3.9 µM (active).

As a reminder, the AC50 is the midpoint of the concentration-response curve, whichever way the signal moves.
